Source: PubChem (National Center for Advancing Translational Sciences (NCATS))
Gal4-VP16 FLuc: counter-screen for ROR gamma inhibitors: Gal4-VP16 reporter; Drosophila S2 Gal4-VP16 UAS-luciferase, luminescence, 20 h; Potency, µM (series often up to 53.6 µM), inactives show top-dose activity, negative = inhibition, actives largely listed as inhibitors; AID 2546; actives 3.5% (n = 310,000);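 note: Gal4-VP16 expression switched on by copper sulfate through the metallothionein promoter; % is set by controls: 0 for no effect and ±100 for the full control effect; nearly all actives have a fitted effect of over 50% in size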
RORg inh: inhibitors of mouse ROR gamma transcriptional activity. Potency, µM (top dose mostly 53.6 µM), inactives show at the highest dose activity change, negative = inhibition, usual class: inhibitors. P51450. actives 5.4% (n = 310,000). Drosophila S2 Gal4-RORgamma UAS-luciferase reporter, 20 h. AID 2551; note: % is set by controls: 0 for no effect and ±100 for the full control effect; nearly all actives have a fitted effect of over 60% in size
Target sequence (P51450 whole entry, looked up, the tested form may be a part): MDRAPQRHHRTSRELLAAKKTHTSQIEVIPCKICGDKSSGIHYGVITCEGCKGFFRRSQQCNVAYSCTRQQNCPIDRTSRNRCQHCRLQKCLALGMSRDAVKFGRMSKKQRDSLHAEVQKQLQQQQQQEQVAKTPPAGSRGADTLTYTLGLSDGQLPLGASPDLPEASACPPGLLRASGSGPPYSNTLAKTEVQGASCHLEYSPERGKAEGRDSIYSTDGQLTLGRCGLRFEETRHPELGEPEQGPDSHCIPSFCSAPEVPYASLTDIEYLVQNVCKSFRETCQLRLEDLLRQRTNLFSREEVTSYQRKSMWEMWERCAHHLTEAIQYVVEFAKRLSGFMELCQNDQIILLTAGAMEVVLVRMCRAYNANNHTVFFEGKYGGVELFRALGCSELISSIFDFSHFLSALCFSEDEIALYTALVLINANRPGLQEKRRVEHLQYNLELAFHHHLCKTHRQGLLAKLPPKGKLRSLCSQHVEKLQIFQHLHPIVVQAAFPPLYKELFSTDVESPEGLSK
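A Gal4/UAS one-hybrid system in insect cells: metallothionein-promoter Gal4–ROR gamma fusion plus Photinus luciferase reporter. Copper sulfate 700 uM final, 20 hr ambient incubation, luminescent detection after 10 min with reagent.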
BCR signal inh: inhibitors of chronic active B-cell receptor signaling; ABC-DLBCL IkBa-CBG/CBR reporter, luminescence ratio, 4 h; Potency, µM (top dose mostly 46.1 µM), for the others: at the top dose activity change, negative = inhibition, most hits filed as inhibitors; actives 0.05% (n = 340,000); AID 493014; active = well fitted inhibition curve with a large enough effect in the signal ratio, with a control signal flat, not every such curve was filed as active; inconclusive = small, poorly fitted or top-dose-only effect, or effect the other way, or a change in a side signal; the % refers to the signal ratio;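 note: plate controls were basal doxycycline-induced cells for no effect and cells given 10 µM MG132 for full effect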
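Doxycycline induced both beetle luciferases in TMD8 lymphoma cells; IKK-driven degradation limits the IkappaBalpha-fused green signal, while red luminescence normalises for cell number and nonspecific effects. Compounds tested up to 46 uM, 4 hrs.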
a7 integrin act: activators of alpha7 integrin expression for muscular dystrophy | AID 624291 | Potency, µM (highest dose often 38.3 µM), for the others: top-dose activation, actives largely listed as activators | alpha7betagal myoblasts, beta-gal FDG fluorescence, 48 h | actives 0.064% (n = 350,000);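 note: 100% = response of the positive control SU9516; nearly all actives have a fitted effect of over 60% in size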
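Alpha7betagal+/- myoblasts (passage 13) were plated 16-24 hr, then exposed to compounds (1:260 dilution of DMSO stock) for 48 hours at 37C. After MPER lysis, β-galactosidase reporter activity was read as FDG fluorescence (ex 480/em 540) after 30 minutes.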
uPA surface inh: inhibitors of cell surface uPA generation; actives 0.31% (n = 330,000); AID 540303; Potency, µM (doses to about 38.3 µM), for inactives: top-dose activity change, negative = inhibition, actives largely listed as inhibitors; cell surface uPA generation assay, qHTS; active = well fitted inhibition curve with a large enough effect; inconclusive = small, poorly fitted or top-dose-only effect; inactive = no such curve, though single readings can be large or run the other way; tested in mouse RAW 264.7 cells; note: % is set by controls: 0 for no effect and ±100 for the full control effect; nearly all actives have a fitted effect of over 55% in size
Mito fusion act: inhibitors of mitochondrial division or activators of mitochondrial fusion; AID 485298; actives 0.23% (n = 320,000); S. cerevisiae fusion-defective mutant growth rescue, CellTiterGlo 48 h; Potency, µM (highest dose often 46.1 µM), inactives show at the highest dose growth rescue (activation), actives largely listed as activators; note: % of control where 0% means no effect; nearly all actives have a fitted effect of over 45% in size
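Luminescent cell viability in 1536-well qHTS format served as the measure of rescued growth in ts fusion-mutant S. cerevisiae cultured on non-fermentable YPEG for 48 hours at 37C.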
* hit, by the source's call; u = inconclusive; x = not tested or not shown; [ ] = remark or other dose. Only some compounds are listed: those with a hit (about 5.5% of all), similar ones and a draw of the others. Unless noted, calls come from the whole dose curve; as a rule, active = well fitted curve in the direction sought with a large enough effect; inconclusive = small, poorly fitted or top-dose-only effect, or another doubt; inactive = no such curve, though single readings can be large; an effect the other way counts as inactive or inconclusive. Potency is the fitted concentration of half-maximal effect.

SMILES	Gal4-VP16 FLuc	RORg inh	BCR signal inh	a7 integrin act	uPA surface inh	Mito fusion act
Cc1cc(OCC(=O)NCC(c2ccc(F)cc2)N2CCOCC2)ccc1Cl (stereo not given)	x	x	-5%	34%	11%	-7%
CCNc1ncc2nc(-c3cc(F)cc(F)c3)c(=O)n(Cc3ccc(F)cc3)c2n1	-4%	9%	x	x	x	x
COc1cc(/C=N/NC(=O)c2cccc(N3CCCC3=O)c2)ccc1O	-28%	-39%	-19%	8%	-1%	-15%
CN(c1ncnc2c1c(-c1ccccc1)cn2-c1cccc(Cl)c1)C1CCCCC1	x	x	3%	x	x	x
COc1cc(C(=S)N2CCOCC2)ccc1OC(=O)c1ccccc1	x	x	0%	-7%	10%	1%
O=C(N/N=C\c1ccc(Cl)s1)c1cccs1	5.6µM*	5.6µM*	u	-19%	7%	-1%
COc1ccc(C2/C=C\CN(S(=O)(=O)c3ccc(C)cc3)C(C)C(=O)N2Cc2ccc(F)cc2)cc1 (stereo not given)	-8%	15%	x	x	x	x
Cc1ccc(-c2cc(C(=O)Nc3nccs3)c3ccccc3n2)c(C)c1	6.3µM*	4.5µM*	u	-6%	3%	u
CCCC(=O)Nc1ccc2c(c1)nc(CN1CCN(C(=O)OCC)CC1)n2C	-3%	-15%	u	5%	-2%	2%
COc1cc2c(cc1OC)C(=S)NC(C)(C)C2	u	20µM*	u	-21%	-5%	-10%
O=Cc1c2[nH]c3ccccc3c2cc2[nH]c3ccccc3c12	17%	-14%	x	x	x	x
O=C(Nc1cccc(F)c1)C1CCCN(C(=O)c2ccc(Cl)cc2)C1 (stereo not given)	x	x	8%	-23%	-11%	9%
O=C(NC1=NCCS1)c1cc(-c2ccc(F)cc2)nc2ccccc12	11µM*	10µM*	u	7%	-6%	3%
CN(C)CCCn1c(=O)n(C2CCCCC2)c(=O)c2c3c(sc21)CCCCC3	x	x	x	10%	2%	x
COc1ccccc1CN1C(=NC(=O)CCC2CCCC2)SC2CS(=O)(=O)CC21 (stereo not given)	-26%	u	1%	20%	11%	4%
CC(C)c1ccc(N2C(=O)CC(NNC(=O)c3ccccc3Cl)C2=O)cc1 (stereo not given)	3.2µM*	u	-9%	-14%	-1%	0%
O=C1C(c2cccc(Br)c2)N(CCc2ccccc2)C(=O)CN1C1CCCCC1 (stereo not given)	x	x	2%	x	x	x
Cc1ccc(NC(=S)N/N=C2\CC(C)(C)Oc3ccc(O)cc32)cc1	5µM*	5.6µM*	u	46%	-2%	-13%
O=C(c1ccc(Br)cc1)C(CN1CCOCC1)c1ccccc1 (stereo not given)	20µM*	16µM*	u	-23%	-15%	-29%
O=C(CCCN1C(=O)/C(=C\c2cccs2)SC1=S)Nc1ccc(O)cc1C(=O)O	5.6µM*	5.6µM*	u	-43%	-5%	9%
CCOc1ccccc1NC(=S)NCCc1ccccc1	5µM*	1.3µM*	2%	-5%	u	-2%
CC(=O)N1N=C(c2ccccc2)OC1c1ccc([N+](=O)[O-])s1 (stereo not given)	u	13µM*	19%	-57%	-19%	-8%
Cc1ccc2nc(-c3ccc(O)cc3)c(Nc3ccc4c(c3)OCCO4)n2c1	6%	-38%	u	0%	-1%	4%
O=C(CCNc1ccc(F)cc1)c1ccco1	u	11µM*	u	-46%	-14%	-2%
CCc1cccc(CC)c1NC(=S)NCCc1c(C)[nH]c2ccccc12	7.1µM*	u	4%	-48%	-11%	-12%
COc1cccc2c(=O)cc(C)n(CC(=O)Nc3cccc(C)c3)c12	11µM*	u	0%	-57%	-13%	-2%
